Some test systems named below: SR leukemia; RPMI-8226 leukemia; OVCAR-8 ovarian; OVCAR-5 ovarian; OVCAR-4 ovarian; SK-OV-3 ovarian; IGROV1 ovarian; OVCAR-3 ovarian; HS 578T breast; NCI/ADR-RES ovarian.
Holding throughout (test): NCI-60 one-dose screen, 48 h (100 = growth as untreated, 0 = no growth, -100 = all killed)
Holding throughout (settings): 10 µM unless noted

Compounds without any hit were thinned out: in the full panel of roughly 83,000, 20% have a hit.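 Single-concentration screen, 48 h exposure, 96-well plates. Endpoint: percent growth. Below 10 = active.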 Values without a mark were called inactive. The source made the active and inactive calls.

Experimental findings from PubChem BioAssay (NCI) are described below.

Regarding `N#Cc1cccc(F)c1`, the growth with SR leukemia was 98.1%; in the experiment on RPMI-8226 leukemia, 113%; with OVCAR-8 ovarian it was 109%; in the experiment on OVCAR-5 ovarian it was 83.1%; in the experiment with OVCAR-4 ovarian, 118%; with SK-OV-3 ovarian it was 111%. For the same compound, the growth was 106% in the experiment on IGROV1 ovarian, 126% with OVCAR-3 ovarian, 107% in the experiment with HS 578T breast and 104% in the experiment on NCI/ADR-RES ovarian.
Regarding `COc1cc(CNC(=O)CCCC/C=C/C(C)C)ccc1OCc1nnc(Nc2ccc([N+](=O)[O-])cc2)o1`, the growth in the experiment with SR leukemia is 64.2%; in the experiment with RPMI-8226 leukemia it was 52.3%; in the experiment with OVCAR-8 ovarian, 25%; in the experiment on OVCAR-5 ovarian, 101%; in the experiment on OVCAR-4 ovarian, 11.3%; in the experiment on SK-OV-3 ovarian it was 11.8%. Besides, the growth was 53.5% in the experiment with IGROV1 ovarian, 77.3% in the experiment with OVCAR-3 ovarian, 63.2% with HS 578T breast and 79.6% in the experiment on NCI/ADR-RES ovarian.
In the case of `C[C@]12C=CC(=O)C=C1CCC1C2[C@@H](O)C[C@@]2(C)C1CC[C@]2(O)C(=O)COC(=O)CCC(=O)O` (stereo not given in full), the growth was 98% with SR leukemia; 64.3% with RPMI-8226 leukemia; 91.3% with OVCAR-8 ovarian; 89.9% in the experiment on OVCAR-5 ovarian; 98.4% in the experiment on OVCAR-4 ovarian; 80.2% in the experiment on SK-OV-3 ovarian. Further, the growth in the experiment on IGROV1 ovarian is 102%; with OVCAR-3 ovarian it was 119%; in the experiment with HS 578T breast it was 119%; in the experiment with NCI/ADR-RES ovarian, 92.1%.
With `CCCCCCCCn1ccc2cc(NC(=O)CN3CCN(c4nc(C)cc(Cl)n4)CC3)ccc21`, the growth with SR leukemia was 23.5%; in the experiment with RPMI-8226 leukemia it was 99.3%; with OVCAR-8 ovarian it was 106%; with OVCAR-5 ovarian, 102%; in the experiment on OVCAR-4 ovarian it was 83.7%; with SK-OV-3 ovarian it was 110%. Further, the growth was 74.4% in the experiment with IGROV1 ovarian, 109% in the experiment with OVCAR-3 ovarian, 89.9% in the experiment on HS 578T breast and 93.2% in the experiment on NCI/ADR-RES ovarian.
For `O=C(c1ccc(Cl)cc1)N1CCN(c2ccnc3cc(Cl)ccc23)CC1`, the growth is 122% with SR leukemia; 75.9% in the experiment with RPMI-8226 leukemia; 87.3% with OVCAR-8 ovarian; 93% with OVCAR-5 ovarian; 70.7% in the experiment on OVCAR-4 ovarian; 93.6% in the experiment with SK-OV-3 ovarian. The growth in the experiment with IGROV1 ovarian was 92.9%; in the experiment with OVCAR-3 ovarian, 100%; with HS 578T breast, 99.3%; in the experiment with NCI/ADR-RES ovarian, 87.7%.
With `O=c1c2cc(-c3ccccc3)sc2nc2sc(-c3ccccc3)nn12`, the growth with SR leukemia was 99.1%; with RPMI-8226 leukemia, 92.4%; in the experiment on OVCAR-8 ovarian, 104%; in the experiment with OVCAR-5 ovarian, 115%; with OVCAR-4 ovarian, 105%; with SK-OV-3 ovarian it was 108%. Further, the growth is 109% in the experiment on IGROV1 ovarian, 108% in the experiment on OVCAR-3 ovarian, 96% in the experiment on HS 578T breast and 107% in the experiment with NCI/ADR-RES ovarian.
Consider `CN(C)CCNC(=O)c1cccc(-c2cnc3ccc(-c4ccc5c(c4)OCO5)nn23)c1`, for which the growth in the experiment with SR leukemia was -2.23% (active); in the experiment with RPMI-8226 leukemia, 75.8%; with OVCAR-8 ovarian it was 88.6%; in the experiment on OVCAR-5 ovarian, 89.3%; in the experiment on OVCAR-4 ovarian, 67.2%; in the experiment with SK-OV-3 ovarian, 61.1%. The growth is 30.6% in the experiment with IGROV1 ovarian, 76.9% in the experiment with OVCAR-3 ovarian, 80.1% in the experiment with HS 578T breast and 85.8% in the experiment with NCI/ADR-RES ovarian.
In the case of `N#CC1=C(N)Oc2c(sc3c(Br)cccc23)C1c1ccc(F)cc1` (stereo not given), the growth in the experiment on SR leukemia is 5.83% (active); in the experiment with RPMI-8226 leukemia it was 16.7%; with OVCAR-8 ovarian it was 25.3%; in the experiment on OVCAR-5 ovarian it was 30.9%; in the experiment on OVCAR-4 ovarian it was 56.4%; in the experiment with SK-OV-3 ovarian, 37.4%. The growth in the experiment on IGROV1 ovarian is 26.9%; with OVCAR-3 ovarian, 9.66% (active); in the experiment on HS 578T breast, 42%; with NCI/ADR-RES ovarian, 9.77% (active).
`Cc1noc(C)c1C(=O)OCc1coc2ccccc2c1=O`: the growth in the experiment on SR leukemia was 45.3%; in the experiment on RPMI-8226 leukemia, 30.1%; in the experiment with OVCAR-8 ovarian it was 91.8%; with OVCAR-5 ovarian it was 71.6%; in the experiment with OVCAR-4 ovarian, 62.8%; in the experiment on SK-OV-3 ovarian, 109%. Further, the growth was 82.6% in the experiment on IGROV1 ovarian, 44.9% with OVCAR-3 ovarian, 78.3% in the experiment with HS 578T breast and 90.7% in the experiment with NCI/ADR-RES ovarian.
Consider `O=C(COc1ccc(-c2nc3ccccc3[nH]2)cc1)N=Nc1c(O)[nH]c2ccc(Cl)cc12`, for which the growth was 11.2% in the experiment with SR leukemia; 57.4% with RPMI-8226 leukemia; 11.9% in the experiment on OVCAR-8 ovarian; 104% in the experiment with OVCAR-5 ovarian; 60.7% in the experiment with OVCAR-4 ovarian; 103% in the experiment on SK-OV-3 ovarian. Besides, the growth with IGROV1 ovarian was 88%; with OVCAR-3 ovarian, 63.7%; with HS 578T breast, 72.4%; in the experiment on NCI/ADR-RES ovarian, 107%.
On to `O=C(CSc1nc2ccc([N+](=O)[O-])cc2[nH]1)Nc1cccc(C(F)(F)F)c1`, for which the growth with SR leukemia was 14.5%; in the experiment on RPMI-8226 leukemia, -11.8% (active); in the experiment on OVCAR-8 ovarian, 13.8%; in the experiment with OVCAR-5 ovarian it was 63.5%; with OVCAR-4 ovarian it was 12%; in the experiment with SK-OV-3 ovarian, 27.1%. For the same compound, the growth in the experiment on IGROV1 ovarian was 41%; in the experiment with OVCAR-3 ovarian it was 20.7%; in the experiment on HS 578T breast it was 24.8%; in the experiment on NCI/ADR-RES ovarian, 21.9%.
On to `N#Cc1nn(-c2cc(=O)[nH]c3ccc(Cl)cc23)c(N)c1C#N`, for which the growth was 0.706% (active) in the experiment with SR leukemia; -24.6% (active) in the experiment on RPMI-8226 leukemia; 95.8% in the experiment with OVCAR-8 ovarian; 105% in the experiment with OVCAR-5 ovarian; 91.5% with OVCAR-4 ovarian; 74.6% in the experiment with SK-OV-3 ovarian. The growth with IGROV1 ovarian was 102%; in the experiment with OVCAR-3 ovarian, 108%; in the experiment on HS 578T breast, 103%; in the experiment on NCI/ADR-RES ovarian, 98.5%.
For the compound `Cn1cc(-c2nc(-c3c[nH]c4ccncc34)cs2)c2ccccc21`, the growth in the experiment with SR leukemia was -9.5% (active); in the experiment on RPMI-8226 leukemia it was -29% (active); in the experiment on OVCAR-8 ovarian it was 49.4%; with OVCAR-5 ovarian it was 71.8%; in the experiment with OVCAR-4 ovarian it was 52.1%; in the experiment on SK-OV-3 ovarian, 77.3%. In addition, the growth with IGROV1 ovarian was 67.3%; in the experiment on OVCAR-3 ovarian, 85.8%; with HS 578T breast, 90.1%; in the experiment with NCI/ADR-RES ovarian, 86.4%.
